For test [1], the target named is Thyroid hormone receptor beta (Homo sapiens) (UniProt P10828). The experiment in a line: qHTS assay for small molecule antagonists of thyroid hormone receptor beta signaling (AID 588547; active = well fitted inhibition curve with a large enough effect in the signal ratio, with a control signal flat, not every such curve was filed as active; the % refers to the signal ratio; note: potency is the fitted concentration of half-maximal effect;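 for activity change % (negative = inhibition): cells stimulated with 0.4 nM T3 agonist during compound exposure; % is set by controls: 0 for no effect and ±100 for the full control effect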). As to conditions: TR-UAS-bla HEK293, beta-lactamase ratio, antagonist mode, 18 h. The gist of the method:
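TR-UAS-bla GripTite HEK293 cells in 2% charcoal/dextran FBS medium were preincubated 4 h at 37 C, given compound (0.59 nM to 92 uM) plus 0.4 nM T3 (final) for 18 h, then CCF4 for 2 h at RT; Hill fit gave IC50.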

The target in test [2] is Voltage-gated inwardly rectifying potassium channel KCNH2 (Homo sapiens) (UniProt Q12809). Kind of test: qHTS Assay for Small Molecule Inhibitors of the Human hERG Channel Activity (AID 588834).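 Note: top concentration of the series differs between compounds; % is set by controls: 0 for no effect and ±100 for the full control effect; lower thallium flux fluorescence means stronger hERG block; nearly all actives have a fitted effect of over 50% in size.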 As to conditions: U2OS BacMam hERG, FluxOR thallium flux fluorescence; series mostly up to 92.2 µM. The gist of the method: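 Measured: FluxOR fluorescence after thallium stimulation in U2OS cells transduced with hERG by baculovirus. Compounds pre-incubated around 10 min; medium Opti-MEM with 2% FCS. AC50 from Hill equation.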
Chain of Voltage-gated inwardly rectifying potassium channel KCNH2 (Homo sapiens) (Q12809 whole entry, looked up): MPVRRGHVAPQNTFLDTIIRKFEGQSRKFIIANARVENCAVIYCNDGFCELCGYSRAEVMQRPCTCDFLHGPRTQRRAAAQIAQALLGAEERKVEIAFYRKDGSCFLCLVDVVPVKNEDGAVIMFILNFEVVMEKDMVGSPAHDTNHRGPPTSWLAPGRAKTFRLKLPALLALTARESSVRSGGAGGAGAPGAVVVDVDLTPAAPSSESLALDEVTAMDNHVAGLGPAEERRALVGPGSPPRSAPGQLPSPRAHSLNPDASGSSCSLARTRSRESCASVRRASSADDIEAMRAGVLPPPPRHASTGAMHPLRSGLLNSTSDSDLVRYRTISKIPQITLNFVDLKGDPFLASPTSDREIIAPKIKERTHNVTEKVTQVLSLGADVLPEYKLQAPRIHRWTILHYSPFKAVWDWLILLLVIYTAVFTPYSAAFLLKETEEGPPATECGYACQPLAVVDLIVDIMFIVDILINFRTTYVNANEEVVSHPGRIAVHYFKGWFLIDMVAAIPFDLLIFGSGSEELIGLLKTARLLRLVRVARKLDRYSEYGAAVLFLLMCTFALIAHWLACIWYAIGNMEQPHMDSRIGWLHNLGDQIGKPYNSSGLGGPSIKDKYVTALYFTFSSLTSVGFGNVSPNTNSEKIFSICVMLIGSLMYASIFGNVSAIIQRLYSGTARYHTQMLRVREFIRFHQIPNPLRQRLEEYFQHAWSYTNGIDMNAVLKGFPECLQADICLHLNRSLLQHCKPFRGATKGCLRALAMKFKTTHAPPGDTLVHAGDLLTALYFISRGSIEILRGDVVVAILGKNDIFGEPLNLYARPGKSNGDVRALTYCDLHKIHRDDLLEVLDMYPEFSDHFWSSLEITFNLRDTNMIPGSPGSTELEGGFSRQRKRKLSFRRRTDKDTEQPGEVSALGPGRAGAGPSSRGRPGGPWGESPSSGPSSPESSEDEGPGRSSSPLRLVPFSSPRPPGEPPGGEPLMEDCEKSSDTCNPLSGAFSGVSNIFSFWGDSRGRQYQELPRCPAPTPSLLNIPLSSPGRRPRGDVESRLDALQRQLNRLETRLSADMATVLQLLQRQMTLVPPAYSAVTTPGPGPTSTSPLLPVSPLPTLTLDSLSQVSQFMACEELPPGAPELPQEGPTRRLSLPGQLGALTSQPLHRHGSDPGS

Test [3] has as its target Luciferin 4-monooxygenase (Photinus pyralis) (UniProt P08659). The experiment in a line: Biochemical firefly luciferase enzyme assay for NPC (AID 624030).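 Note: purified P. pyralis luciferase at 10 nM with luciferin and ATP substrate; 0% = DMSO and -100% = full luciferase inhibition by PTC124 control; nearly all actives have a fitted effect of over 70% in size.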 As to conditions: purified P. pyralis luciferase, luminescence, 5 min; series mostly up to 58.6 µM. The gist of the method: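 Counter-screen for direct inhibition of the luciferase enzyme by approved-drug library compounds, run at 10 nM enzyme in 50 mM Tris acetate (final). Luminescence was read within 5 min of enzyme-buffer addition and normalized to PTC124 versus DMSO (0%).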

Test [4] is described as follows: qHTS assay for small molecule agonists of the antioxidant response element (ARE) signaling pathway (AID 651741; active = well fitted activation curve with a large enough effect in the signal ratio; the % refers to the signal ratio; note: % of control where 0% means no effect). As to conditions: HepG2 ARE-bla reporter, beta-lactamase FRET ratio, 16 h; series mostly up to 96 µM. The gist of the method:
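ARE-bla HepG2 cells (beta-lactamase reporter under ARE control) were plated at 2,000 cells/well, preincubated 5 h at 37 C/5% CO2, then treated with DMSO-dissolved compounds for 16 h at 37 C; LiveBLAzer B/G FRET substrate added, fluorescence read after 2 h at room temperature.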

Test [5] is described as follows: qHTS assay for small molecule activators of the p53 signaling pathway (AID 651743; active = well fitted activation curve with a large enough effect in the signal ratio, not every such curve was filed as active; the % refers to the signal ratio; note: % of control where 0% means no effect). As to conditions: HCT-116 p53RE-bla, beta-lactamase FRET ratio, 16 h; active compounds read high. The gist of the method:
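p53RE-bla HCT-116 cells with a stably integrated beta-lactamase reporter under p53 response elements were plated, rested 5 hours at 37 C/5% CO2, then exposed to compounds in DMSO for 16 hours at 37 C. LiveBLAzer B/G FRET substrate was read after 2 hours at room temperature.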

Test [6] in a line: qHTS assay for small molecule activators of the nuclear factor-kappa B (NF-kB) signaling pathway (AID 651749; active = well fitted activation curve with a large enough effect in the signal ratio; the % refers to the signal ratio; note: % of control where 0% means no effect). As to conditions: NF-kB-bla ME-180 cells, beta-lactamase FRET ratio, 16 h; active compounds read high. In a few lines: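 ME-180 cells stably carrying a beta-lactamase reporter under an NF-kB response element were exposed to compound or DMSO vehicle for 16 hr at 37C, 5% CO2. Pathway activation was read by FRET, since reporter expression disrupts FRET.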

Test [7] is described as follows: qHTS assay for small molecule disruptors of the mitochondrial membrane potential - 1 hr assay (AID 651754; calls by dose curve; note: % is set by controls: 0 for no effect and ±100 for the full control effect; nearly all actives have a fitted effect of over 35% in size). As to conditions: series mostly up to 92.2 µM. The gist of the method: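 Steps: seed HepG2 cells and let attach overnight; pin-transfer compound or vehicle; incubate 1 hr at 37C; add Mito-MPS dye for 30 min; read two-channel fluorescence for monomer and aggregate forms.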

Test [8] is described as follows: qHTS assay for small molecule disruptors of the mitochondrial membrane potential - 5 hr assay (AID 651755; calls by dose curve; note: % is set by controls: 0 for no effect and ±100 for the full control effect; nearly all actives have a fitted effect of over 40% in size). As to conditions: JC-1-type ratio dye; series mostly up to 92.2 µM. The gist of the method: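 HepG2 cells, attached overnight at 37C, were exposed to compound or DMSO for 5 hr at 37C, 5% CO2. Mito-MPS dye was then added for 30 min, and fluorescence read at 490/535 nm (monomers) and 540/590 nm (aggregates).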

The target in test [9] is Tumor necrosis factor (Homo sapiens) (UniProt P01375). The experiment in a line: qHTS assay to identify small molecules that stimulate Tumor Necrosis Factor-alpha (TNF-alpha) secretion (AID 651757; active = well fitted curve in the direction sought with a large enough effect in the signal ratio; the % refers to the signal ratio; note: 0% is about no effect). As to conditions: Human cells, HTRF 665/615 ratio; series mostly up to 92.2 µM. In a few lines:
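Secreted TNF-alpha from compound-treated THP-1 cells (17 hrs, 37 C) was quantified with a homogeneous time-resolved fluorescence antibody assay.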

Test [10] is described as follows: qHTS assay for environmental chemicals that activate the Aryl hydrocarbon Receptor (AhR) signaling pathway (AID 651777). Note: % of control where 0% means no effect; nearly all actives have a fitted effect of over 15% in size. As to conditions: 1A2-DRE human hepatoma cells, luciferase, 24 h; active compounds read high. The gist of the method:
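Concentration–response screening used 1,200 1A2-DRE cells per well, 24 hr compound exposure (37 C, 5% CO2), and One-Glo luminescence as the AhR-driven CYP1A2 reporter signal.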

Test [11] has as its target Peroxisome proliferator-activated receptor alpha (Homo sapiens) (UniProt Q07869). Kind of test: qHTS assay for small molecule agonists of the peroxisome proliferator-activated receptor alpha (PPARalpha) signaling pathway (AID 651778). Note: % of control where 0% means no effect. As to conditions: PathHunter PPARalpha complementation, chemiluminescence, 6 h; max response: active compounds read high. In a few lines:
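Cells plated at 2,000/well and held overnight at 37 C, 5% CO2, then compound added by pin tool for 6 hr; after PathHunter detection reagent and 60 min at room temperature, chemiluminescence from enzyme complementation was read.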

Test [12] is described as follows: qHTS assay to identify small molecules that stimulate interleukin-8 (IL-8) secretion (AID 651758; active = well fitted activation curve with a large enough effect in the signal ratio; the % refers to the signal ratio; note: 0% is about no effect). As to conditions: HTRF ratio (665/615); series mostly up to 92.2 µM. In a few lines: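 THP-1, 2000 cells/well; cpd 16 h, 37 C; add cryptate + XL665 anti-IL-8 Abs; RT 1-3 h; TR-FRET read.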
Test [13] is described as follows: S16 Schwann cell viability assay (CellTiter-Glo assay) (AID 624031).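 Note: native untransfected S16 rat Schwann cells; cellular ATP luminescence as a viability measure; plate controls were DMSO-treated cells for no effect and cell-free wells for full effect; nearly all actives have a fitted effect of over 70% in size.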 As to conditions: S16 rat Schwann cells viability, 24 h; series mostly up to 57.5 µM. In a few lines: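 Following overnight culture in 10% FBS DMEM, parental S16 rat Schwann cells are dosed for 24 h at 37 °C. Viability is read as CellTiter-Glo luminescence and expressed as % activity relative to DMSO (0%) and no-cell wells.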

A short description of test [14]: S16 Schwann cell PMP22 intronic element firefly luciferase assay (AID 624032).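 Note: plate controls were DMSO for no effect and PTC124 positive control mean for full effect; nearly all actives have a fitted effect of over 30% in size.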 As to conditions: S16 rat Schwann cells, PMP22 element FLuc, 24 h; series mostly up to 57.5 µM. The gist of the method: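 Rat S16 Schwann cells stably carrying a PMP22 intronic element-driven Fluc reporter were seeded overnight, then exposed to compounds for 24 h at 37 °C. Luminescence was normalized to PTC124 (positive control) and DMSO (0% activity).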

The nature of test [15]: S16 Schwann cell PMP22 intronic element beta-lactamase assay (AID 624044; calls by dose curve;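 note: 0% = DMSO and -100% = potassium clavulanate positive control; nearly all actives have a fitted effect of over 15% in size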). As to conditions: S16 rat Schwann cells, PMP22 element beta-lactamase FRET, 24 h; series mostly up to 38.3 µM. The gist of the method:
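Rat S16 Schwann cells with beta-Lac driven by a PMP22 intronic element, compound-treated 24 h at 37 °C. LiveBLAzer FRET B/G read: 460 nm normalized to potassium clavulanate vs DMSO; 535 nm FRET as viability; concentration-effect curves classified.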

The target in test [16] is Glutaminase kidney isoform, mitochondrial (Homo sapiens) (UniProt O94925). The experiment in a line: qHTS for Inhibitors of Glutaminase (GLS): LOPAC Validation (AID 624146).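 Note: glutamate product detected by oxidase and peroxidase coupled Amplex red fluorescence gain; % is set by controls: 0 for no effect and ±100 for the full control effect; nearly all actives have a fitted effect of over 60% in size.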 As to conditions: glutaminase enzyme activity inhibition; series mostly up to 46.1 µM. In a few lines:
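hKGA; 45 mM KH2PO4 pH 8.2 + 0.02% Tween-20; cpd via pin tool; 1 mM Gln soln; GluOx/HRP/Amplex Red; RT 30 min; fluor. t0 & final.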

The target of test [17] is Glucagon-like peptide 1 receptor (Homo sapiens) (UniProt P43220). Kind of test: qHTS of GLP-1 Receptor Agonists: LOPAC Validation (AID 624148).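 Note: 0% is about no effect; higher luminescence signal means agonism.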 As to conditions: GLP-1R agonist cell assay; series mostly up to 46.1 µM. In a few lines:
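HEK293 cells stably co-expressing a cAMP-responsive luciferase reporter and a hypersensitive GLP-1R were plated 12 h at 37 °C and exposed to compounds for 4-6 hr at 37 °C, 5% CO2. Luminescence was read 12 min after adding detection reagent.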

The nature of test [18]: qHTS of Nrf2 Activators: LOPAC Validation (AID 624149). Note: 0% is about no effect. As to conditions: Nrf2/ARE reporter cell assay; series mostly up to 46.1 µM. The gist of the method: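 ARE reporter activation measured in AREc32 firefly luciferase cells after 24 hr compound exposure; Steady-Glo luminescence.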
The nature of test [19]: HTS Assay for Allosteric Antagonists of the Human D2 Dopamine Receptor: Hit Validation in HTRF (AID 624455).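 Note: stable D1 dopamine receptor cell line scored for blocking the D1 response; % is set by controls: 0 for no effect and ±100 for the full control effect.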 As to conditions: Cells stably expressing D1 dopamine receptor, inhibition mode; series mostly up to 46.1 µM. The gist of the method:
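Signal from an HTRF read-out in D1-expressing stable cells gave hit activity as inhibition of the D1 response.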

Unmarked numbers belong to inactive results. Inconclusive results are not listed. The source made the active and inactive calls. Unless noted, calls come from the whole dose curve; as a rule, active = well fitted curve in the direction sought with a large enough effect; inconclusive = small, poorly fitted or top-dose-only effect, or another doubt; inactive = no such curve, though single readings can be large; an effect the other way counts as inactive or inconclusive.

Chain of Peroxisome proliferator-activated receptor alpha (Homo sapiens) (Q07869 whole entry, looked up): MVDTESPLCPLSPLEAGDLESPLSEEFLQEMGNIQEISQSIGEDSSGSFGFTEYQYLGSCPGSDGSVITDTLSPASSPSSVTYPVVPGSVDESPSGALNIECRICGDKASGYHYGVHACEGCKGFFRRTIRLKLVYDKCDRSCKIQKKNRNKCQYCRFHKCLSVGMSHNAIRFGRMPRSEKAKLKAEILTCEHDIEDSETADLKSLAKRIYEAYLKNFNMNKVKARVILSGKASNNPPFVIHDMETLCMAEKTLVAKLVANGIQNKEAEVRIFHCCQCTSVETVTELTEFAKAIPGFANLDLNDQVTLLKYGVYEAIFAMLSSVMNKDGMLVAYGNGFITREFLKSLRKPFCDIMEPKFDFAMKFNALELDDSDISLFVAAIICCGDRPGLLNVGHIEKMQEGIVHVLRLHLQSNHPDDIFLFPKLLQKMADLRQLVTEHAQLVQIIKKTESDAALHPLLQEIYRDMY
Chain of Thyroid hormone receptor beta (Homo sapiens) (P10828 whole entry, looked up): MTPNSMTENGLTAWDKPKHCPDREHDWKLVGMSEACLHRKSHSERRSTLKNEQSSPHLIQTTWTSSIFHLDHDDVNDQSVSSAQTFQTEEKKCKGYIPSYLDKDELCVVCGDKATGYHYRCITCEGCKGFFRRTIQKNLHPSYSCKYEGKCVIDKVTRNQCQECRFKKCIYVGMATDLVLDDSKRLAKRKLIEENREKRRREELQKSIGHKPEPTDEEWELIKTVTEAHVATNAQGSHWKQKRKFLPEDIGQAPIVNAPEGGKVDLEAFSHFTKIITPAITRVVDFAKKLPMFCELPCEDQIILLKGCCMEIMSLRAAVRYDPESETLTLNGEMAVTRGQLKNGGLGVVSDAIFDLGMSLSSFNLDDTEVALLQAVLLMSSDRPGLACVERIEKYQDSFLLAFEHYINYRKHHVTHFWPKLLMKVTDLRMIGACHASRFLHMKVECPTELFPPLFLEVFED
Chain of Luciferin 4-monooxygenase (Photinus pyralis) (P08659 whole entry, looked up): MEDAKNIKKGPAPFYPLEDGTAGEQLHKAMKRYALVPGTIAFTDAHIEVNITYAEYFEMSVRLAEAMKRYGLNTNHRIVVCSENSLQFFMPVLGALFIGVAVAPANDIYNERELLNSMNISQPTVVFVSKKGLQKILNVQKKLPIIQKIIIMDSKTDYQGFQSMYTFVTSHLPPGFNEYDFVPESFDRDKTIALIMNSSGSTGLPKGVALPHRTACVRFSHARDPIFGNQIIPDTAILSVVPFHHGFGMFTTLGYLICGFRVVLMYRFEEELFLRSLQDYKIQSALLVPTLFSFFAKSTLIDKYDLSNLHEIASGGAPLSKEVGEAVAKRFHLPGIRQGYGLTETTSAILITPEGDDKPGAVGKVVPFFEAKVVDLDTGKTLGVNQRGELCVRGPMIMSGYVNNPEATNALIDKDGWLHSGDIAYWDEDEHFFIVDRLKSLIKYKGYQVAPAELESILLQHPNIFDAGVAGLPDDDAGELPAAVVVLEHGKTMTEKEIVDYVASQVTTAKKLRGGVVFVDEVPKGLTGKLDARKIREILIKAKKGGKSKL
Chain of Tumor necrosis factor (Homo sapiens) (P01375 whole entry, looked up): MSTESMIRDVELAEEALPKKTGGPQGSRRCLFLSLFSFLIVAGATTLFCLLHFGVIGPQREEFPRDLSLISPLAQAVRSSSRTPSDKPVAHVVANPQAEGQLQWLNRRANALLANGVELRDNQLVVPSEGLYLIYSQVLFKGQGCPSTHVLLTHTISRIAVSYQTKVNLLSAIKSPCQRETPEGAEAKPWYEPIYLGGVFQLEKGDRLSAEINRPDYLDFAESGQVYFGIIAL
Chain of Glucagon-like peptide 1 receptor (Homo sapiens) (P43220 whole entry, looked up): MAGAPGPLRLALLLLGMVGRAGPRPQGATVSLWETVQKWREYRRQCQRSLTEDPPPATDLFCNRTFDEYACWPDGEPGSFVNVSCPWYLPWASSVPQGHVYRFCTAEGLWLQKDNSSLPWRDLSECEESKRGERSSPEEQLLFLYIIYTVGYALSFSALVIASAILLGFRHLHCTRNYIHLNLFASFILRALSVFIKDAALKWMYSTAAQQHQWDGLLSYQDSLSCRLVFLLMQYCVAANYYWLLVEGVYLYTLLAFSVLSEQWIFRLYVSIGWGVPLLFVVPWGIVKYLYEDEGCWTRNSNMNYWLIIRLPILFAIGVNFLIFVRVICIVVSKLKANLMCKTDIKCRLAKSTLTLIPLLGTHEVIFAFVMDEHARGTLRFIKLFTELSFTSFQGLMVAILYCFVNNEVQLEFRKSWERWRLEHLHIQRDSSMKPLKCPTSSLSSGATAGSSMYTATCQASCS
Chain of Glutaminase kidney isoform, mitochondrial (Homo sapiens) (O94925 whole entry, looked up, canonical isoform): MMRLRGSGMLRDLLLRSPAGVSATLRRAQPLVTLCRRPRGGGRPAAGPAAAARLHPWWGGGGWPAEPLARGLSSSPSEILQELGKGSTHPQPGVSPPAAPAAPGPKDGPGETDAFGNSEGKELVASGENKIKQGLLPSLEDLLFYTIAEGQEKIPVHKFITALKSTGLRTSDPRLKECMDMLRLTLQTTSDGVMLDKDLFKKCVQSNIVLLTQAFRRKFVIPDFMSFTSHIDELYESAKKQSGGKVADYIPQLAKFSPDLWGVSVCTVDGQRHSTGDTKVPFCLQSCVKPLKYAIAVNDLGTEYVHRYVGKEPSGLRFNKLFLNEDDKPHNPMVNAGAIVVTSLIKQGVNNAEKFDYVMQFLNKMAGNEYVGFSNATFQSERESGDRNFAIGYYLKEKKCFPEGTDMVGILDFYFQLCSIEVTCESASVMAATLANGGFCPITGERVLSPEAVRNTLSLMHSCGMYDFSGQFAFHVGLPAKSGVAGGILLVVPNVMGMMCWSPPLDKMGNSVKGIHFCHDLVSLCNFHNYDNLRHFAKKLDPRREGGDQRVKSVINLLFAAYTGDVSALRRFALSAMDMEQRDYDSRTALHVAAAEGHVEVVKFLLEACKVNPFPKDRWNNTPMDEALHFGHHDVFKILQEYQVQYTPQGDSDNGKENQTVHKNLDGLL

Regarding `CN(C)Cc1ccccc1`, the activity change % (negative = inhibition) in test [1] was -0.727%. The compound was classed as inactive in test [2], in test [7], in [8] and in [9]. In addition, the Potency result in [3] and in test [4] was “inactive” each time. Further, the activation in test [5] was -3.48%; in test [6] it was 0.946%; in test [10], -1.16%. In addition, the max response in test [11] was -9.3%.

As to `O=S(O)CNc1ccc(S(=O)(=O)c2ccc(NCS(=O)O)cc2)cc1`, the Potency result in [3] was “inactive”.

Regarding `COC(C)=O`, the activity change % (negative = inhibition) in test [1] is -1.11%. Further, the result in test [2], in test [9] and in test [12] was inactive. Besides, the Potency result in test [3] and in [4] was “inactive” each time. For the same compound, the activation in [10] was 0.269%. Moreover, the max response in test [11] was 6.49%.

Consider `NCCCC(=O)O`, for which the call in test [2], in test [15], in test [16], in [17], in test [18] and in test [19] was inactive. Also, the Potency entry in test [3], in [13] and in test [14] was “inactive” throughout.

As for `Cc1ccc(C2(O)CCN(CCCC(=O)c3ccc(F)cc3)CC2)cc1`, in [3], the Potency entry is “inactive”.

Turning to `CC(=O)S[C@@H]1CC2=CC(=O)CC[C@]2(C)[C@H]2CC[C@@]3(C)[C@@H](CC[C@@]34CCC(=O)O4)[C@H]12`, in test [1], the Potency was 28.2 µM (active). The figures for the activation in test [5] and in [10] were 29.9% and -3.59%, respectively. Moreover, the max response in [11] was -2.36%.

For `CN1CCN(C2=Nc3ccccc3Cc3ccccc32)CC1`, the Potency entry in test [3] was “inactive”.

Regarding `O=[N+]([O-])c1ccc(Oc2ccc(N=C=S)cc2)cc1`, in [3], the Potency result was “inactive”.

Consider `CC(=O)[C@@]1(O)CC[C@H]2[C@@H]3C=C(Cl)C4=CC(=O)CC[C@]4(C)[C@H]3CC[C@@]21C`, for which, in test [3], the Potency entry is “inactive”.

For `C[N+](C)(CCCCCC[N+](C)(C)C1c2ccccc2-c2ccccc21)C1c2ccccc2-c2ccccc21`, the Potency result in test [3] was “inactive”.

Consider `CCCCC(=O)O`, for which the Potency entry in [3] was “inactive”.

`CCOC(=O)Nc1ccc2c(c1)N(C(=O)CN(C)C)c1ccccc1CC2`: in test [3], the Potency result was “inactive”.

Turning to `CCCCCC(O)/C=C/C=O` (stereo unspecified), the Potency entry in test [3] is “inactive”.

Source of the values: PubChem BioAssay (NCATS).
